Assay results taken from PubChem BioAssay (Tox21).
“And” between values parts separate entries of the source, which are not always exact repeats. Equal entries are not always repeated. Inconclusive results are not listed. Where a call stands in place of a potency, no number is given. The source holds several records for some structures; these can differ, active in one and inactive in another. The source made the active and inactive calls. Unless noted, calls come from the whole dose curve; as a rule, active = well fitted curve in the direction sought with a large enough effect in the repeat runs; inconclusive = weak or mixed curves; inactive = no such curve, though single readings can be large; an effect the other way counts as inactive or inconclusive.

Assays:
[1] = qHTS assay to test for compound auto fluorescence at 535 nm (green) in HEK293 cells (AID 720680)
[2] = qHTS assay to test for compound auto fluorescence at 460 nm (blue) in HEK293 cell free culture (AID 720681)
How it was run: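 Test compounds were pinned into cell-free culture medium (DMEM with 10% FBS) and fluorescence was read directly at Ex/Em 405/460 nm. Signals were expressed as fluorescence equivalents of triamterene, with DMSO vehicle as control.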

[3] = qHTS assay to test for compound auto fluorescence at 535 nm (green) in HEK293 cell free culture (AID 720682)
How it was run: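 Read-out: 485/535 nm fluorescence intensity, calibrated against fluorescein. Medium only (DMEM + 10% FBS, no cells); test compound or DMSO vehicle added by pintool before plate reading.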

[4] = qHTS assay to test for compound auto fluorescence at 590 nm (red) in HEK293 cell free culture (AID 720683)
How it was run: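 Tox21 10K library compounds were pinned into cell-free DMEM with 10% FBS and fluorescence was read at excitation 540 nm. Activity is expressed as Rose Bengal sodium equivalency.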

[5] = qHTS assay to test for compound auto fluorescence at 590 nm (red) in HepG2 cell free culture (AID 720684)
How it was run: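 Measured in medium alone (MEM containing 10% FBS) following pintool addition of compound; emission at 590 nm with 540 nm excitation, referenced to Rose Bengal sodium.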

[6] = qHTS assay to test for compound auto fluorescence at 460 nm (blue) in HepG2 cell free culture (AID 720685)
How it was run: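 Compound (23 nL) or DMSO pinned into cell-free MEM with 10% FBS; blue fluorescence read at 405/460 nm excitation/emission, expressed as auto-fluorescence equivalency to triamterene.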

[7] = qHTS assay to test for compound auto fluorescence at 535 nm (green) in HepG2 cell free culture (AID 720686)
[8] = qHTS assay to test for compound auto fluorescence at 460 nm (blue) in HepG2 cells (AID 720687)
How it was run: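 Cells (2,000/well in MEM with 10% FBS) attached overnight at 37 C, then were exposed to compound or DMSO for 1 hr at 37 C, 5% CO2. Fluorescence read at Ex/Em 405/460 nm, expressed as triamterene-equivalent signal.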

[9] = qHTS assay to identify small molecule antagonists of the glucocorticoid receptor (GR) signaling pathway - cell viability counter screen (AID 720693); note: nearly all actives have a fitted effect of over 55% in size; note: potency is the fitted concentration of half-maximal effect
[10] = qHTS assay for identifying genotoxic compounds that show differential cytotoxicity against isogenic chicken DT40 cell lines with known DNA damage response pathways - wild type cell line (AID 743012); note: nearly all actives have a fitted effect of over 60% in size; note: potency is the fitted concentration of half-maximal effect
How it was run: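 First, wild type DT40 cells were plated at 300 per well and equilibrated about 0.5 h at 37 C/5% CO2. Next, compounds in DMSO were added and exposure lasted 40 h. Finally, CellTiter-Glo was added for 30 min at room temperature and luminescence recorded.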

[11] = qHTS assay for identifying genotoxic compounds that show differential cytotoxicity against isogenic chicken DT40 cell lines with known DNA damage response pathways - Rev3 mutant cell line (AID 743014); note: nearly all actives have a fitted effect of over 55% in size; note: potency is the fitted concentration of half-maximal effect
[12] = qHTS assay for identifying genotoxic compounds that show differential cytotoxicity against isogenic chicken DT40 cell lines with known DNA damage response pathways - Rad54/Ku70 mutant cell line (AID 743015); note: nearly all actives have a fitted effect of over 60% in size; note: potency is the fitted concentration of half-maximal effect
[13] = qHTS assay to identify small molecule antagonists of the androgen receptor (AR) signaling pathway - cell viability counter screen (AID 743033; note: nearly all actives have a fitted effect of over 45% in size; note: potency is the fitted concentration of half-maximal effect)
[14] = qHTS assay to identify small molecule antagonists of the androgen receptor (AR) signaling pathway using the MDA cell line - cell viability counter screen (AID 743041; note: nearly all actives have a fitted effect of over 45% in size; note: potency is the fitted concentration of half-maximal effect)
How it was run: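 Viability counter screen run alongside the AR antagonist reporter: cells seeded 5 h before compound, R1881 added, 16 h incubation at 37C without CO2, fluorescent CellTiter-Fluor signal quantified.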

[15] = molecular target: Glucocorticoid receptor (Homo sapiens) (UniProt P04150); assay: qHTS assay to identify small molecule antagonists of the glucocorticoid receptor (GR) signaling pathway (AID 720692; active = well fitted inhibition curve with a large enough effect in the signal ratio in the repeat runs, not every such curve was filed as active; the % refers to the signal ratio; note: potency is the fitted concentration of half-maximal effect)
How it was run: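 Inhibition of glucocorticoid signalling is measured in HeLa cells with a GRE-controlled beta-lactamase reporter; cells are co-treated with compound and 5 nM dexamethasone (final) for 18 h before FRET substrate readout.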

[16] = molecular target: Glucocorticoid receptor (Homo sapiens) (UniProt P04150); assay: qHTS assay to identify small molecule agonists of the glucocorticoid receptor (GR) signaling pathway (AID 720691; active = well fitted activation curve with a large enough effect in the signal ratio in the repeat runs, not every such curve was filed as active; the % refers to the signal ratio)
How it was run: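 qHTS in GR-bla HeLa cells: 4 h settling at 37 C/5% CO2, 18 h compound incubation at 37 C, 2 h LiveBLAzer B/G FRET substrate at room temperature, fluorescence intensity measured.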

[17] = molecular target: Androgen receptor (Homo sapiens) (UniProt P10275); assay: qHTS assay to identify small molecule antagonists of the androgen receptor (AR) signaling pathway (AID 743035; active = well fitted inhibition curve with a large enough effect in the signal ratio in the repeat runs, not every such curve was filed as active; the % refers to the signal ratio; note: potency is the fitted concentration of half-maximal effect)
How it was run: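 Beta-lactamase FRET read (2 h RT incubation with LiveBLAzer B/G) following 16 h of compound plus R1881 treatment of AR-UAS-bla HEK293 cells, which had been pre-incubated 4 h at 37C.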

[18] = molecular target: Androgen receptor (Homo sapiens) (UniProt P10275); assay: qHTS assay to identify small molecule agonists of the androgen receptor (AR) signaling pathway using the MDA cell line (AID 743040; note: nearly all actives have a fitted effect of over 20% in size); conditions: MDA-kb2 AR-luc cells, MMTV luciferase, 16 h, stronger effect = higher value
How it was run: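 Luminescence from ONE-Glo, read after 30 min at room temperature, reflects MMTV-driven luciferase in MDA-kb2 cells (AR- and GR-responsive). Treatment lasted 16 h at 37C, 0% CO2.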

[19] = molecular target: Androgen receptor (Homo sapiens) (UniProt P10275); assay: qHTS assay to identify small molecule antagonists of the androgen receptor (AR) signaling pathway using the MDA cell line (AID 743042; note: nearly all actives have a fitted effect of over 55% in size; note: potency is the fitted concentration of half-maximal effect)
How it was run: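 MDA-kb2 cells (human breast carcinoma, stably carrying an MMTV-luciferase reporter responsive to AR and GR) were plated at 3,000 cells/well and preincubated 5 hr at 37C, then given compound plus R1881 agonist for 16 h. ONE-Glo luminescence was read.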

[20] = molecular target: Androgen receptor (Homo sapiens) (UniProt P10275); assay: qHTS assay to identify small molecule agonists of the androgen receptor (AR) signaling pathway (AID 743036; active = well fitted activation curve with a large enough effect in the signal ratio in the repeat runs, with a control signal flat, not every such curve was filed as active; the % refers to the signal ratio)
How it was run: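 HEK293 cells stably carrying a UAS-driven beta-lactamase reporter (GeneBLAzer AR-UAS-bla-GripTite) were plated at 2,000 cells/well, rested 4 h at 37C, then exposed to compounds in DMSO for 16 h. LiveBLAzer B/G FRET substrate was added for 2 h at room temperature; fluorescence read.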

Glucocorticoid receptor (Homo sapiens), sequence (P04150 whole entry, looked up): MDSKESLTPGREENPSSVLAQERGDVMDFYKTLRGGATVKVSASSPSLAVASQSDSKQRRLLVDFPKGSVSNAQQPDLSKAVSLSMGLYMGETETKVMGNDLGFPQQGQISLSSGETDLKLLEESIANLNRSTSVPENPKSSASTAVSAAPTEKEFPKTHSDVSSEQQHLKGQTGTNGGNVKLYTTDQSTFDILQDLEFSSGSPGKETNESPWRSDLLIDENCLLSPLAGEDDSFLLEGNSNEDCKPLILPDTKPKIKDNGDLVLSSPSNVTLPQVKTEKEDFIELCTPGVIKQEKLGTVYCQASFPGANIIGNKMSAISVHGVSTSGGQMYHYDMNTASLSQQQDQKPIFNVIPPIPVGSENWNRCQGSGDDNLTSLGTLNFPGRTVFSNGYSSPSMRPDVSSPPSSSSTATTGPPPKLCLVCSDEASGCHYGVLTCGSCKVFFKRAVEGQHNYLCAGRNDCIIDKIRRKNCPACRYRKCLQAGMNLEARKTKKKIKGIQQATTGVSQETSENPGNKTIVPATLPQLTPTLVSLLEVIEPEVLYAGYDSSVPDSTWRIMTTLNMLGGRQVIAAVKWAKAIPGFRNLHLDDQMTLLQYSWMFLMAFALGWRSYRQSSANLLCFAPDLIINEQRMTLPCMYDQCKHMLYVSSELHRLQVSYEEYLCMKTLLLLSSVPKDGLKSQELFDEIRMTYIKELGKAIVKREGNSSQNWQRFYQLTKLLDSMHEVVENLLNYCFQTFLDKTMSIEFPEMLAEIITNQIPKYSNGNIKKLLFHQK
Androgen receptor (Homo sapiens), sequence (P10275 whole entry, looked up): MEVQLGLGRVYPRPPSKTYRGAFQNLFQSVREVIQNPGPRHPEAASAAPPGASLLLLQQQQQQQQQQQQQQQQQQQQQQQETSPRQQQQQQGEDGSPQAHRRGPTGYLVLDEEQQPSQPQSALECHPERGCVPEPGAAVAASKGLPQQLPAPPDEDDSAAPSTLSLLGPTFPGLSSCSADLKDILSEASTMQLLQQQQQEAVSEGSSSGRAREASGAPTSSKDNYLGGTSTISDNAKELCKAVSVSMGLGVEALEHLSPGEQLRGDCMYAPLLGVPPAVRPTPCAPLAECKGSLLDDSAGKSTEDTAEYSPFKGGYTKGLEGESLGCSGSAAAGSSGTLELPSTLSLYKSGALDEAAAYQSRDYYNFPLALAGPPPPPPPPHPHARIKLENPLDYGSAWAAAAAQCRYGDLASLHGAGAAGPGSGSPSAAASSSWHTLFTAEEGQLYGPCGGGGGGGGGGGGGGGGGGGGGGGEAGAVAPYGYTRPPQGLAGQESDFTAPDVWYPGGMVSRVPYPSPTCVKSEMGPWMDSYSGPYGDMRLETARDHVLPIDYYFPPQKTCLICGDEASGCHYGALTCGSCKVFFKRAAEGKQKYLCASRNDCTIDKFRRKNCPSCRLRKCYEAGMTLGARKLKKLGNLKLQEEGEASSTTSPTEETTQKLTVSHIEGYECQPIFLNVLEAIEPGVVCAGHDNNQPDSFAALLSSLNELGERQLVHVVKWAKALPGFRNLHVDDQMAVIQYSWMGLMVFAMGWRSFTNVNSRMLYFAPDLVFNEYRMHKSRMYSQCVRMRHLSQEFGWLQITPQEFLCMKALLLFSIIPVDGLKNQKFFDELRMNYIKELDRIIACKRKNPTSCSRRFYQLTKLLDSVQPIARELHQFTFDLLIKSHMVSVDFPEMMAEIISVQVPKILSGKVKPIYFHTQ

CCC[CH2][Sn]([Cl])([Cl])[CH2]CCC
outcome [1]: inactive
Potency [2]: inactive
outcome [3]: inactive
outcome [4]: inactive
outcome [5]: inactive
Potency [6]: inactive
outcome [7]: inactive
Potency [8]: inactive
Potency [9]: 6.24 µM (active) and 6.16 µM (active)
Potency [10]: 438 nM (active) and 17.2 nM (active)
Potency [11]: 276 nM (active) and 17.2 nM (active)
Potency [12]: 348 nM (active) and 17.2 nM (active)
Potency [13]: 1.4 µM (active) and 389 nM (active)
Potency [14]: 1.96 µM (active) and 2.73 µM (active)

C[C@]12CC[C@H]3[C@@H](CCC4=CC(=O)CC[C@@H]43)[C@@H]1CC[C@@H]2O
outcome [1]: inactive
Potency [2]: inactive
outcome [3]: inactive
outcome [4]: inactive
outcome [5]: inactive
Potency [6]: inactive
outcome [7]: inactive
Potency [8]: inactive
Potency [15]: 3.01 µM (active) and 4.25 µM (active) and 6.85 µM (active)
Potency [9]: inactive
Potency [10]: 26.6 µM (active)
Potency [11]: inactive
Potency [13]: inactive
Potency [14]: inactive

CC(C)=CC1C(C(=O)OCc2cccc(Oc3ccccc3)c2)C1(C)C (centres undefined)
outcome [1]: inactive
Potency [2]: inactive
outcome [3]: inactive
outcome [4]: inactive
outcome [5]: inactive
Potency [6]: inactive
outcome [7]: inactive
Potency [8]: inactive
outcome [16]: inactive
Potency [9]: inactive
Potency [10]: inactive
Potency [11]: inactive
Potency [12]: inactive
Potency [13]: inactive
Potency [14]: inactive

CCN(CC)C(=O)C(C)Oc1cccc2ccccc12 (centres undefined)
outcome [1]: inactive
Potency [2]: inactive
outcome [3]: inactive
outcome [4]: inactive
outcome [5]: inactive
Potency [6]: inactive
outcome [7]: inactive
Potency [8]: inactive
Potency [9]: inactive
Potency [10]: 10.9 µM (active)
Potency [11]: 54.9 µM (active) and 17.2 µM (active)
Potency [12]: 17.2 µM (active)
Potency [14]: inactive

CCOC(=O)c1ccccc1N
outcome [1]: inactive
Potency [2]: inactive
outcome [3]: inactive
outcome [4]: inactive
outcome [5]: inactive
Potency [6]: inactive
outcome [7]: inactive
Potency [8]: inactive
outcome [16]: inactive
Potency [15]: inactive
Potency [9]: inactive
Potency [10]: inactive
Potency [11]: inactive
Potency [12]: inactive
Potency [13]: inactive
Potency [14]: inactive

C=CC(=O)OCC(CC)(COC(=O)C=C)COC(=O)C=C
outcome [1]: inactive
Potency [2]: inactive
outcome [3]: inactive
outcome [4]: inactive
outcome [5]: inactive
Potency [6]: inactive
outcome [7]: inactive
Potency [8]: inactive
Potency [9]: 12.6 µM (active) and 11 µM (active)
Potency [10]: 2.8 µM (active) and 3.06 µM (active)
Potency [11]: 1.58 µM (active) and 3.06 µM (active)
Potency [12]: 2.5 µM (active) and 2.43 µM (active)
Potency [13]: 7.97 µM (active) and 12.3 µM (active)
Potency [17]: 4.48 µM (active)
activity change ([18]; at 70.3 µM (top of the series)): -11.9% (inactive)
activity change ([18]; at 95 µM (top of the series)): -11.2% (inactive)
Potency [14]: 62.8 µM (active) and 30.6 µM (active)
Potency [19]: 8.87 µM (active) and 6.86 µM (active)

Oc1ccc(Cl)cc1Cc1ccccc1
outcome [1]: inactive
Potency [2]: inactive
outcome [3]: inactive
outcome [4]: inactive
outcome [5]: inactive
Potency [6]: inactive
outcome [7]: inactive
Potency [8]: inactive
Potency [10]: 21.1 µM (active) and 6.19 µM (active)
Potency [11]: 26.6 µM (active) and 54.5 µM (active) and 21.3 µM (active)
Potency [12]: 29.8 µM (active) and 48.6 µM (active) and 16.5 µM (active)
Potency [13]: inactive and 38.9 µM (active) and 39.4 µM (active)
Potency [17]: 19.5 µM (active)
activity change ([18]; at 70.3 µM (top of the series)): -0.884% (inactive) and -9.7% (inactive)
activity change ([18]; at 95 µM (top of the series)): -7.19% (inactive)
Potency [14]: inactive
Potency [19]: inactive and 54.5 µM (active)

CSc1nc(NC(C)C)nc(NC(C)C)n1
outcome [1]: inactive
Potency [2]: inactive
outcome [3]: inactive
outcome [4]: inactive
outcome [5]: inactive
Potency [6]: inactive
outcome [7]: inactive
Potency [8]: inactive
Potency [9]: inactive
Potency [10]: inactive
Potency [13]: inactive
Potency [14]: inactive

CCCCC(C#N)(Cn1cncn1)c1ccc(Cl)cc1 (centres undefined)
outcome [1]: inactive
Potency [2]: inactive
outcome [3]: inactive
outcome [4]: inactive
outcome [5]: inactive
Potency [6]: inactive
outcome [7]: inactive
Potency [8]: inactive
outcome [16]: inactive
Potency [9]: inactive
Potency [10]: 61.1 µM (active)
Potency [11]: 60.9 µM (active) and 19.3 µM (active)
Potency [12]: 60.9 µM (active)
Potency [13]: inactive
Potency [14]: inactive

O=[N+]([O-])/N=C1\NCCN1Cc1ccc(Cl)nc1
outcome [1]: inactive
Potency [2]: inactive
outcome [3]: inactive
outcome [4]: inactive
outcome [5]: inactive
Potency [6]: inactive
outcome [7]: inactive
outcome [16]: inactive
Potency [15]: inactive
Potency [9]: inactive
Potency [10]: inactive
Potency [11]: inactive and 8.41 µM (active)
Potency [12]: inactive and 5.31 µM (active)
Potency [13]: inactive
Potency [17]: inactive
Potency [20]: inactive
activity change ([18]; at 70.3 µM (top of the series)): 0.161% (inactive) and 4.01% (inactive) and 0.695% (inactive)
Potency [14]: inactive
Potency [19]: inactive

CCCCOCC1CO1 (centres undefined)
outcome [1]: inactive
Potency [2]: inactive
outcome [3]: inactive
outcome [4]: inactive
outcome [5]: inactive
Potency [6]: inactive
outcome [7]: inactive
outcome [16]: inactive
Potency [9]: inactive
Potency [10]: inactive
Potency [11]: inactive
Potency [12]: inactive
Potency [13]: inactive
Potency [14]: inactive

CC1=C(C(=O)Nc2ccccc2)SCCO1
outcome [1]: inactive
Potency [2]: inactive
outcome [3]: inactive
outcome [4]: inactive
outcome [5]: inactive
Potency [6]: inactive
outcome [7]: inactive
Potency [8]: inactive
Potency [15]: inactive
Potency [9]: inactive
Potency [10]: 62.1 µM (active) and 17.2 µM (active)
Potency [11]: 24.7 µM (active) and 12.2 µM (active)
Potency [12]: 62.1 µM (active) and 19.3 µM (active)
Potency [13]: inactive
Potency [20]: inactive
activity change ([18]; at 70.3 µM (top of the series)): 4% (inactive)
activity change ([18]; at 95 µM (top of the series)): 0.0315% (inactive)
Potency [14]: inactive
Potency [19]: inactive

CCC(=O)Nc1ccc(Cl)c(Cl)c1
outcome [1]: inactive
Potency [2]: inactive
outcome [3]: inactive
outcome [4]: inactive
outcome [5]: inactive
Potency [6]: inactive
outcome [7]: inactive
Potency [9]: inactive
Potency [10]: inactive
Potency [11]: inactive
Potency [12]: inactive
Potency [13]: inactive
Potency [17]: 22.3 µM (active) and 24.5 µM (active)
Potency [20]: inactive
activity change ([18]; at 70.3 µM (top of the series)): -3.69% (inactive)
activity change ([18]; at 95 µM (top of the series)): -4.49% (inactive)
Potency [14]: inactive
Potency [19]: 48.6 µM (active)
